FECH block: inhibitors of human ferrochelatase, primary screen, biochemical, purified FECH, Ni-mesoporphyrin absorbance; Ni-mesoporphyrin absorbance 550 nm; 3.3% of 20,000 active; AID 1671448, 2021; calls only at 10 µM (by protocol);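 active = enzyme reaction rate more than 3 SD below the solvent-only control wells on the same plate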;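 also: lower slope than DMSO wells means FECH inhibition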
Target sequence (P22830 whole entry, looked up): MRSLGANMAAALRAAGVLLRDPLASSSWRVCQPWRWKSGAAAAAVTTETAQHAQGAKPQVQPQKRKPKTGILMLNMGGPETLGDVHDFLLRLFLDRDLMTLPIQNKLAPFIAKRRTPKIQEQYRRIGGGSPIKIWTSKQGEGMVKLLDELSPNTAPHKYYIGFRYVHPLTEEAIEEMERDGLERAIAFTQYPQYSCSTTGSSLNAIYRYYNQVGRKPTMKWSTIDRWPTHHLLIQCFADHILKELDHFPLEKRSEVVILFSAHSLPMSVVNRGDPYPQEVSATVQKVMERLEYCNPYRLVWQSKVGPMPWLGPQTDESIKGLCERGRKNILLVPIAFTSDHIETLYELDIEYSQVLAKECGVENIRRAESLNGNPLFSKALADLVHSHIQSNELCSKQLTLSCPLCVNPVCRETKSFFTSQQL
Each line names hits and unclear results; the compound was inactive in the other large screens. Only a selection was taken, and hits are over-represented in it overall.

O=C(c1csc(S(=O)(=O)Nc2ccccc2F)c1)N1CCCCC1	none
Cn1c(=O)c(C(=O)Nc2ccc(F)cc2)nc2ccccc21	none
O=C(Nc1ncns1)c1cccc(CN2CC[C@H](O)C2)c1	none
Cc1ccc(NCc2cc(=O)n3[nH]c(-c4ccc(C(C)(C)C)cc4)nc3n2)cc1Cl	none
CCCN1C(=O)c2c(NC(C)=O)c3cc(F)ccc3n2CC1(C)C(=O)NC1CCCCC1 (configuration not stated)	none
Cc1cc(N(C)CCCn2cccn2)nc(-c2cccnc2)n1	none
Cc1ccc(-n2ncc3c(-n4nc(C)cc4NC(=O)COc4ccc(Cl)cc4)ncnc32)c(C)c1	none
CC(C)C(=O)Nc1nc2n(n1)C(c1ccc(Cl)cc1)C=C(c1ccccc1)N2 (configuration not stated)	none
CC(=O)Nc1ccccc1NC(=O)CNCc1ccc2sccc2c1	none
CCOC(=O)c1cc2ccsc2n1CC(=O)Nc1ccc(C)c(F)c1	none
O=C(CN1CCCN(Cc2cccc(F)c2)S1(=O)=O)Nc1ccc(F)cc1	none
O=C(CN1c2ccc(F)cc2-c2ccccc2S1(=O)=O)Nc1ccccc1C(=O)N1CCCCC1	none
Cc1ccc(N(Cc2nc3nc(C)cc(C)n3n2)S(=O)(=O)c2ccc(C)cc2)cc1	none
CCCc1c(C)nc2ncnn2c1Sc1ccccc1NC(=O)c1ccc(C(C)(C)C)cc1	FECH block active
COCCCNc1nc(Nc2ccc(F)cc2)c2cnn(-c3ccccc3)c2n1	none
Cc1cc(C)n2nc(CN(C(=O)Cc3ccccc3)c3ccc(Cl)cc3)nc2n1	none
CC(c1cccc(-c2ccc(Cn3ccnc3)cc2)c1)N(C)C (configuration not stated)	none
Cc1ccc2c(c1)NC(=O)C2CC(=O)NCCN1CCCOC1=O (configuration not stated)	none
COc1ccc(N2C(=O)CCS2(=O)=O)cc1S(=O)(=O)NCc1ccc2c(c1)OCO2	none
COc1ccc(Cn2c(CNC(=O)Cc3ccc(F)cc3)nc3cccnc32)cc1	none
COc1ccc(S(=O)(=O)Nc2cnc(N3CCN(c4cccc(C)c4)C(C)C3)c(C(=O)O)c2)cc1 (configuration not stated)	none
COc1cccc(N2CCC(N3[C@@H]4CC[C@H]3CNC(=O)C4)CC2)c1	none
CCOC(=O)Cn1c(=O)c2cnc(-c3ccc(Cl)cc3)nc2n(CC)c1=O	none
CCCc1cc(Sc2ccc(NC(=O)c3ccc(Cl)cc3)cc2)n2ncnc2n1	none
Cc1ccc(N(Cc2nc3nc(C)cc(C)n3n2)C(=O)c2cccc(C)c2)cc1	FECH block active
CCOc1ccc(-c2nc(Cn3c(=O)c4cnc(-c5ccncc5)nc4n(C)c3=O)c(C)o2)cc1	none
CCOc1ccc(NC(=O)CN2CCCN(Cc3ccc(Cl)cc3)S2(=O)=O)cc1	FECH block active
Cc1cc(C)n2nc(CN(C(=O)c3ccccc3)c3cccc(Cl)c3)nc2n1	FECH block active
COc1ccc(Cl)cc1NCc1cc(=O)n2[nH]c(-c3ccc(C(C)(C)C)cc3)nc2n1	FECH block active
CC(=O)c1ccc(NC(=O)CN2CCCN(Cc3cccc(C)c3)S2(=O)=O)cc1	none
CCN(CCO)c1nc(Nc2ccccc2)c2cnn(-c3ccccc3)c2n1	none
Cc1ccc(C(=O)N(Cc2nc3nc(C)cc(C)n3n2)c2cccc(Cl)c2)cc1	none
COc1ccc(Nc2nc(SC)nc(-c3ccc(C)cc3)c2C#N)cc1Cl	none
COc1ccc(C)cc1NC(=O)Nc1ccc(Sc2c(C)c(C)nc3ncnn23)cc1	none
CCOC(=O)CCc1c(C)nc2nc(CNc3ccc(Cl)cc3)[nH]n2c1=O	FECH block active
Cc1cc(C)n2nc(CN(C(=O)C(C)C)c3ccccc3Cl)nc2n1	none
Cc1cccc(-c2nc3nc(CN4CCN(c5cccc(C(F)(F)F)c5)CC4)cc(=O)n3[nH]2)c1	none
O=C(CN1c2ccc(Br)cc2-c2ccccc2S1(=O)=O)NCCC1=CCCCC1	FECH block active
COc1ccc(NCc2nc3nc(C)c(Cc4ccc(Cl)cc4)c(=O)n3[nH]2)cc1	FECH block active
COc1ccc(OC)c(CNC(=O)Cn2c(=O)c3cnc(-c4ccccc4)nc3n(C)c2=O)c1	none
O=C(c1ccc2cccnc2c1O)N1CCOC(c2ccc(F)cc2)C1 (configuration not stated)	none
CCc1ccc(NC(=O)Nc2ccc(Sc3cc(CC)nc4nc(C)nn34)cc2)cc1	none
CCCc1cc(=O)n2[nH]c(CNc3cccc(OC)c3)nc2n1	FECH block active
COc1ccc(OC)c(NC(=O)CN2CCCN(Cc3ccc(C)cc3)S2(=O)=O)c1	none
CSc1ccc(CC(=O)N2CCCC(N(C)C)CC2)cc1 (configuration not stated)	none
Cc1ccccc1-c1nc2nc(CNCc3ccccc3)cc(=O)n2[nH]1	FECH block active
CCCC(C)CN1CCC(n2cc(CN(C)C)nn2)CC1 (configuration not stated)	FECH block active
COc1ccccc1NCc1cc(=O)n2[nH]c(-c3ccccc3C)nc2n1	none
CN(Cc1ccc2c(c1)OCO2)C(=O)C1CCCN1C(=O)C1CCCCC1 (configuration not stated)	none
Cc1cccc(NCc2nc3nc(C)c(Cc4ccc(Cl)cc4)c(=O)n3[nH]2)c1C	FECH block active
COc1ncccc1-c1ccc(O)c(C(C)=O)c1	none
CCOC(=O)Cc1ccc(NC(=O)Nc2ccc(Sc3cc(CC)nc4nc(C)nn34)cc2)cc1	FECH block active
COc1ccccc1CNS(=O)(=O)c1ccc2c(c1)CCN2C(=O)CCC(=O)N1CCOCC1	none
COc1ccc(NS(=O)(=O)c2ccc(N)c(S(N)(=O)=O)c2)cc1	FECH block active
CCc1ccc(NS(=O)(=O)c2ccc(N)c(S(N)(=O)=O)c2)cc1	FECH block active
COc1cccc(NC(=O)C2CCCN(c3ccc(-c4cccc(C)c4)nn3)C2)c1 (configuration not stated)	none
Cc1cccc(NC(=O)N2CCC(n3cnc4cccnc43)CC2)c1	none
CSc1nc(NCc2ccc(F)cc2)c(C#N)c(-c2ccccc2)n1	none
CCOc1ccc(NC(=O)CN2CCCN(Cc3cccc(F)c3)S2(=O)=O)cc1	none
CCOc1ccccc1NC(=O)CN1CCCN(Cc2ccc(Cl)cc2)S1(=O)=O	none
CCOc1ccc(NC(=O)CN2CCCN(Cc3ccc(F)cc3)S2(=O)=O)cc1	FECH block active
COc1ncccc1CN1CCC(CNC(=O)c2ccncc2)C1 (configuration not stated)	none
Cc1cccc(N(Cc2nc3nc(C)cc(C)n3n2)C(=O)c2ccccc2)c1	none
CCC/C=C/c1ccc2cc[nH]c(=O)c2c1	none
CC(=O)N1CCc2c(nc(-c3cccnc3)nc2NCCc2ncc[nH]2)C1	none
Cc1cc(N2CCCC2)nc(Nc2ccc(NC(=O)c3ccccc3Br)cc2)n1	none
Cn1c(CCc2cccc(NC(=O)C3CCN(S(=O)(=O)N4CCCC4)CC3)c2)nc2ccccc21	FECH block active
CCOC(=O)N1CCC(N2CCN(c3ccc(C(N)=O)cn3)CC2)CC1	none
Cc1cc(C)cc(NC(=O)CC(=O)N(Cc2ccncc2)Cc2ccco2)c1	none
Cn1c(=O)c(C(=O)Nc2ccccc2Br)nc2ccccc21	none
CCc1c(C)cc(C(=O)N(C)Cc2ccsc2)c(=O)n1C	none
CS(=O)(=O)N1CCN(C(=O)c2cn[nH]n2)CC1	none
Cc1cccc(N(Cc2nc3nc(C)cc(C)n3n2)C(=O)CC(C)C)c1	none
CCOC(=O)Cc1ccc(NC(=O)Nc2c(C)nc3nc[nH]n3c2=O)cc1	none
Cc1ccccc1NC(=O)N1CCC(n2cnc3cccnc32)CC1	none
Cc1cc(NC(=O)COc2ccc(Cl)cc2)n(-c2ncnc3c2cnn3-c2ccccc2)n1	none

High-throughput results (PubChem)
